Screens: PubChem BioAssay, Paczesny and Yang Labs, IUPUI and University of Michigan
Shown is part of a subset that was picked to be rich in hits.
ST2 IL33 inh – blocks human ST2 binding to IL-33; AlphaLISA ST2-Fc/biotin-IL-33 interaction, 1 h; inhibition, % for hits at 17 µM; 78,000 tested, 2.3% active; in the data active = inhibition above about 30%
Target sequence (Q01638 whole entry, looked up): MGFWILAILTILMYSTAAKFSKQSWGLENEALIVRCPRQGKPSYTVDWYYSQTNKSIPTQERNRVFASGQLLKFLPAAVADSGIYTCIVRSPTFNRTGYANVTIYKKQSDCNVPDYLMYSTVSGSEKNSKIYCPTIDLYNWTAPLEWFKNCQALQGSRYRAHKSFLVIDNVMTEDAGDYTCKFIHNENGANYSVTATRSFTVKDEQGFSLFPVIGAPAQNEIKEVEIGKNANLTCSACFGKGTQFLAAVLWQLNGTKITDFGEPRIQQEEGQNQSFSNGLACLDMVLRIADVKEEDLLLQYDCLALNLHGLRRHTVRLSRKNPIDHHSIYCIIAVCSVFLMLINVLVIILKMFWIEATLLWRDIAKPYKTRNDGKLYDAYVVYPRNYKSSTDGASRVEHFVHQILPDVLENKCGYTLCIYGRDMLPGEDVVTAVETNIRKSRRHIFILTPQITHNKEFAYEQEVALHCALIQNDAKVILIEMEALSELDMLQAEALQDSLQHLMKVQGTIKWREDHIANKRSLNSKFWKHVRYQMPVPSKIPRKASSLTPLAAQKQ
* = called active by the depositor; ! = a repeat was not active.

COc1ccc(/C=C2/C=C(c3cc(OC)ccc3OC)OC2=O)c(OC)c1 was read as ST2 IL33 inh 40%*.
`CCN(CC)C(=O)C1CCCN(Cc2ccco2)C1` (stereo not given) gave ST2 IL33 inh inactive.
CC(=O)n1cc(C(C[N+](=O)[O-])SCCN)c2ccccc21 (stereo not given) was read as ST2 IL33 inh 30%*.
For CCc1ccc(C(=O)c2c[nH]c3ccc(C)cc3c2=O)cc1 the results were ST2 IL33 inh inactive.
CCOC(=O)C1(CC2CC2)CCNCC1 was read as ST2 IL33 inh inactive.
For CCc1ccc(S(=O)(=O)N2CCSC2c2cccc(Cl)c2)cc1 (stereo not given) the results were ST2 IL33 inh inactive.
Screening Cc1cccc(C2C3=C(Nc4c2c(=O)n(C)c(=O)n4C)c2ccccc2C3=O)c1 (stereo not given) returned ST2 IL33 inh inactive.
O=C(c1ccc2ccccc2n1)N1CCc2c(nc(-c3ccccc3)[nH]c2=O)C1 was read as ST2 IL33 inh inactive.
`O=C(CN1C(=O)/C(=C\c2cccc(Cl)c2)Sc2ccccc21)NCCN1CCCC1` gave ST2 IL33 inh inactive.
O=S(=O)(c1ccc(F)cc1)N1CCCC1 was read as ST2 IL33 inh inactive.
`COc1ccc(C(=O)Nc2ccc(Nc3nc(C)cc(Nc4ccccc4)n3)cc2)cc1OC` gave ST2 IL33 inh inactive.
Screening CCOc1ccc(-c2nc3cc(N=Cc4cc([N+](=O)[O-])ccc4O)ccc3o2)cc1 returned ST2 IL33 inh inactive.
`O=C(O)CN=C1CCCc2ccccc2N1` gave ST2 IL33 inh inactive.
For Cc1ccc(S(=O)(=O)N[C@H]2C[C@@H](c3nc(C(C)C)no3)N(C)C2)cc1 the results were ST2 IL33 inh inactive.
For COc1cc(/C=C2/C(=O)NN(c3ccc(C)c(Cl)c3)C2=O)ccc1OCc1ccccc1 the results were ST2 IL33 inh 48%*.
`CC(C)(O)C#Cc1ccc(C(=O)NCc2ccncc2)cc1` gave ST2 IL33 inh inactive.
CN(C1CCCCC1)S(=O)(=O)c1ccc2[nH]c(=O)cc(C(=O)NCc3ccc(F)cc3)c2c1 was read as ST2 IL33 inh inactive.
Screening COc1ccc(Cl)cc1/C=C1/NC(=O)NC1=O returned ST2 IL33 inh inactive.
COc1ccc(-c2nc(-c3cccc([N+](=O)[O-])c3)no2)cc1 was read as ST2 IL33 inh inactive.
For Cc1c(C(=O)NCCSc2ccccn2)cccc1[N+](=O)[O-] the results were ST2 IL33 inh inactive.
Screening Cc1nc2c(c(=O)[nH]1)CCN(C(=O)c1cc(-n3cccn3)ccc1Cl)C2 returned ST2 IL33 inh inactive.
O=C(CC1CCCCC1)Nc1ccc2c(c1)OCO2 was read as ST2 IL33 inh inactive.
COc1ccc(Nc2nc(-c3cccc([N+](=O)[O-])c3)cs2)cc1 was read as ST2 IL33 inh 38%*.
Screening Cn1c(=O)[nH]c(=O)c2c1nc(N1CCCCC1)n2CCSc1nnnn1-c1ccccc1 returned ST2 IL33 inh inactive.
Screening CC1C(=O)C(C)C(c2ccccc2O)NC1c1ccccc1O (stereo not given) returned ST2 IL33 inh inactive.
`O=C(NC1CCCCC1)c1ccc2c(c1)ncn2C1CCCCCC1` gave ST2 IL33 inh inactive.
For Cc1ccc(NC(=O)c2nn(-c3ccc(Cl)cc3)c(=O)c3ccccc23)cc1F the results were ST2 IL33 inh inactive.
For COC(=O)[C@@H]1Cc2ncn(Cc3ccc(Cl)cc3)c2CN1C(=O)c1ccccc1OC the results were ST2 IL33 inh inactive.
Screening COc1cccc(C=Nc2ccc(N=Cc3cccc(OC)c3OC)cc2)c1OC returned ST2 IL33 inh inactive.
Screening Cc1nc2ccccc2n1C(=O)c1ccccc1C(=O)O returned ST2 IL33 inh inactive.
Screening CCSc1nc2c(c(=O)n1-c1ccc(C)cc1)SCC2 returned ST2 IL33 inh 33%*!.
Cc1cc(NC(=O)CCN2CCN(c3ccccc3F)CC2)ccc1Br was read as ST2 IL33 inh inactive.
`CCOC(=O)C1CCCN(S(=O)(=O)NCc2ccccc2)C1` (stereo not given) gave ST2 IL33 inh inactive.
Screening Cc1ccc2oc(-c3ccc(NC(=O)c4ccccc4Cl)cc3O)nc2c1 returned ST2 IL33 inh inactive.
`COc1ccc(NS(=O)(=O)c2ccccc2)cc1` gave ST2 IL33 inh inactive.
Screening COc1ccc2[nH]c3c(c2c1)CCNC3=O returned ST2 IL33 inh inactive.
Screening O=C(Nc1ccccc1F)c1ccccc1 returned ST2 IL33 inh inactive.
Screening CCOc1ccc(C2=C(CN3CCOCC3)C(c3ccccc3)c3ccccc3O2)cc1 (stereo not given) returned ST2 IL33 inh 31%*.
Screening O=[N+]([O-])c1cccc(N=Cc2nc(-c3ccccc3)oc2O)c1 returned ST2 IL33 inh inactive.
For CCOC(=O)c1sc(=NC(=O)c2ccc(OCC)cc2)n(C)c1C the results were ST2 IL33 inh inactive.
O=c1c2c[nH]c3ccccc3nc-2c2ccccc12 was read as ST2 IL33 inh 42%*.
For OCC1OC(c2c(O)cc(C3C(c4ccc(O)cc4)OC(c4ccc(O)cc4)C3c3cc(O)c(C4OC(CO)C(O)C(O)C4O)c(O)c3)cc2O)C(O)C(O)C1O (stereo not given) the results were ST2 IL33 inh inactive.
`Cc1cccc(/C=C2\N=C(c3ccc4c(c3)OCO4)OC2=O)c1` gave ST2 IL33 inh inactive.
COc1ccc(-c2ncnn2-c2sc3c(c2C#N)CCCC3)cc1 was read as ST2 IL33 inh 44%*.
`COC(=O)C1=C(NC(=O)c2ccccc2F)CCS1` gave ST2 IL33 inh 39%*.
For CC1(C)CC(=O)C2=C(C1)Nc1cc(C(=O)c3ccccc3)ccc1NC2c1cccs1 (stereo not given) the results were ST2 IL33 inh inactive.
NS(=O)(=O)c1ccsc1C(=O)N1CCC2(CCCO2)CC1 was read as ST2 IL33 inh inactive.
For CN1CCc2cc(Cl)c(O)cc2[C@@H](c2ccccc2)C1 the results were ST2 IL33 inh inactive.
Screening c1ccc(-c2nnc(SCC3(c4ccccc4)OCCO3)o2)cc1 returned ST2 IL33 inh inactive.
For O=C(Nc1ccccc1)c1cc2ccccc2oc1=Nc1ccc(F)cc1 the results were ST2 IL33 inh inactive.
`COc1cc(NC(=O)c2ccc([N+](=O)[O-])cc2)c(OC)cc1NC(C)=O` gave ST2 IL33 inh inactive.
`C=CCn1cc(C(=O)N2CCOCC2)c(=O)c2cc(S(=O)(=O)N(CC)CC)ccc21` gave ST2 IL33 inh inactive.
`O=C(c1ccccc1)c1ccc(OCCCn2ccnc2)cc1` gave ST2 IL33 inh inactive.
For CC(=O)N1CCC(N2C[C@H](O)C[C@H]2c2nc(CS(=O)(=O)c3ccc(F)cc3)no2)CC1 the results were ST2 IL33 inh inactive.
Screening CCN1C(=Nc2cccnc2)SCC1(O)c1ccccc1 (stereo not given) returned ST2 IL33 inh 33%*.
`Cc1cccc2oc(-c3cc(N=Cc4cc([N+](=O)[O-])ccc4O)ccc3O)nc12` gave ST2 IL33 inh 32%*.
`COc1cc(Nc2ncnc(N)c2[N+](=O)[O-])cc(OC)c1OC` gave ST2 IL33 inh inactive.
For Cc1ccc(CNC(=O)Cn2c(=O)n(-c3ccc(C)c(F)c3)c(=O)c3sccc32)cc1 the results were ST2 IL33 inh inactive.
